Source: PubChem (National Center for Advancing Translational Sciences (NCATS))
This is one part of a sample in which hits are shown more often than they occur.
12-LOX inh: blocks human arachidonate 12S-lipoxygenase | P18054 | purified 12hLO, xylenol orange hydroperoxide absorbance | Potency, µM (titrated, usually from 108 µM), for inactives: at the highest dose activity change, negative = inhibition, hits mostly inhibitors | actives 1.1% (n = 580,000) | AID 1671190; note: potency is the fitted concentration of half-maximal effect
Target sequence (P18054 whole entry, looked up): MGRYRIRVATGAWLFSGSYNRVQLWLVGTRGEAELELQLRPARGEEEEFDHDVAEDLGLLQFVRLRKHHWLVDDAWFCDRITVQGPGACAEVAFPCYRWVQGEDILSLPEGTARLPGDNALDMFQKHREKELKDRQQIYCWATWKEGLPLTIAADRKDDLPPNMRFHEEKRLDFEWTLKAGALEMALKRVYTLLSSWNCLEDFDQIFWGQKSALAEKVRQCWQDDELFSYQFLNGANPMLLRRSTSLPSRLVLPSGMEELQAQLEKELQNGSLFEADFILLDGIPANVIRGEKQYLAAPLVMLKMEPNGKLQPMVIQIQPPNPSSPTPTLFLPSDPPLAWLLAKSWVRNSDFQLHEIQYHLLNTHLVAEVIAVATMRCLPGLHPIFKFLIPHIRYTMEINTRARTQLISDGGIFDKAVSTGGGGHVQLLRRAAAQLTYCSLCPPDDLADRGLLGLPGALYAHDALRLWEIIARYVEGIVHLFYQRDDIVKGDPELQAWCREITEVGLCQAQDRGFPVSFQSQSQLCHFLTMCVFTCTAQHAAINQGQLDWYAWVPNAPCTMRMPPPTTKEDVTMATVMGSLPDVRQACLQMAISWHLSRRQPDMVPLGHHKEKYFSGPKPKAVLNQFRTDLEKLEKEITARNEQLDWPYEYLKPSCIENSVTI
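Purified human 12hLO (150 nM final) in 25 mM Hepes, 0.01% Triton X-100, pH 7.0 was preincubated 15 min at room temperature with compound. Then 40 uM arachidonic acid was added, 30 min. Hydroperoxide was read by Fe-XO absorbance ratio 573/405 nm.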
DT40 TDP1 CPT: DT40-hTDP1 cell growth loss with CPT; chicken DT40 Tdp1-/-;hTDP1 cells + 20 nM CPT, ATP luminescence, 48 h; Potency, µM (titrated, usually from 46.2 µM), for inactives: at the highest dose activity change, negative = growth inhibition, hits mostly inhibitors; actives 12% (n = 420,000); note: potency is the fitted concentration of half-maximal effect; nearly all actives have a fitted effect of over 55% in size
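Cell growth measured by CellTiter-Glo luminescence after a minimum 48 h, 37 C compound exposure with 20 nM CPT in Tdp1-knockout DT40 cells stably expressing hTDP1, seeded 400/well; qHTS titration format.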
TDP1 cell noCPT: qHTS for Inhibitors of human tyrosyl-DNA phosphodiesterase 1 (TDP1): qHTS in cells in absence of CPT | Potency, µM (titrated, usually from 46.2 µM), for the others: at the highest dose activity change, negative = growth inhibition, hits mostly inhibitors | DT40 Tdp1-/- hTDP1 cells, no CPT, ATP luminescence, 48 h | actives 15% (n = 420,000); note: potency is the fitted concentration of half-maximal effect; nearly all actives have a fitted effect of over 55% in size
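Stably hTDP1-transfected Tdp1-null chicken DT40 cells were treated with library compounds minus camptothecin and grown for at least 48 hr at 37 °C, after which cellular ATP was quantified by luminescence.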
HT1080 IDH1KD tx: kills HT-1080 cells with IDH1 knockdown. HT-1080 IDH1 knockdown viability, ATP luminescence, 48 h. Potency, µM (highest dose often 46.1 µM), without a hit: top-dose activity, negative = toxicity, most hits filed as cytotoxic. actives 2% (n = 360,000);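 note: potency is the fitted concentration of half-maximal effect; 0% = DMSO wells and -100% = cell-free medium wells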
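CellTiter-Glo luminescence after 48 h compound exposure at 37 degrees C of IDH1-knockdown HT-1080 cells in 5% FBS RPMI. %Activity scaled between DMSO wells and cell-free media wells, with curves fitted and assigned curve classes.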
HT1080NT lethal: kills 2HG-producing HT-1080-NT fibrosarcoma cells; HT-1080-NT fibrosarcoma viability, CellTiter-Glo ATP luminescence, 48 h; Potency, µM (doses to about 46.1 µM), for the others: at the top dose activity, negative = less viability, usual class: cytotoxic; actives 1.6% (n = 360,000); AID 686970;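 note: NT is the 2HG producing partner of a matched IDH1 knockdown line; potency is the fitted concentration of half-maximal effect; 0% = DMSO-treated cells and -100% = media-only wells without cells; nearly all actives have a fitted effect of over 55% in size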
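Luminescent CellTiter-Glo readout after 48 hours of compound exposure at 37 degrees C defined viability of HT-1080-NT cells. Activity was normalized to DMSO wells and cell-free media wells; concentration-response curves were fitted and assigned curve classes.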
IL1B secr inh: blocks inflammasome-driven IL-1 beta release. activity change, % at 57.5 µM. actives 4.7% (n = 360,000). AID 743279. THP-1 LPS/ATP IL-1B secretion, AlphaLISA, 16 h; active compounds read low; in the data active = activity change below about -50%; inconclusive = mostly about -30% to -49%
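Secreted IL-1B measured by AlphaLISA bead assay after 16 h compound exposure of THP-1 cells; compounds (final up to 57.5 uM) added 1 h before LPS (250 ng/mL) and ATP (1.25 mM) stimulation; lower signal means less secretion.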
* marks the source's active call; other numbers are inactive results; ? = inconclusive; · = not tested or not shown; [ ] = dose if it differs, or a comment. Unless noted, calls come from the whole dose curve; as a rule, active = well fitted curve in the direction sought with a large enough effect; inconclusive = small, poorly fitted or top-dose-only effect, or another doubt; inactive = no such curve, though single readings can be large; an effect the other way counts as inactive or inconclusive. Unless noted, % is set by controls: 0 for no effect and ±100 for the full control effect.

SMILES | 12-LOX inh | DT40 TDP1 CPT | TDP1 cell noCPT | HT1080 IDH1KD tx | HT1080NT lethal | IL1B secr inh
CCc1ccc(S(=O)(=O)N2CC(COC)C3(CCNCC3)C2)cc1 (stereo unspecified) | 4% | · | · | · | · | ·
Cc1ccc(NC(=O)C2CCN(c3ncnc4c3nc3n4CCCCC3)CC2)nc1 | 3% | 23µM* | 21µM* | -25% | 2% | -17
O=C(COc1ccc(F)cc1)N1CCCC(c2noc(COc3ccccc3F)n2)C1 (stereo unspecified) | 13% | · | · | · | · | ·
COc1ccc(N(C(=O)CCC(=O)Nc2cc(C)on2)C(C(=O)NC2CCCC2)c2ccco2)cc1 (stereo unspecified) | -6% | 17% | -4% | 6% | 1% | 11
Cc1ccc(-n2nc3c(=O)n(CCCC(=O)NCCc4ccccc4Cl)nc(C)c3c2C)cc1 | 3% | 8.2µM* | 15µM* | · | · | ·
COc1ccc(-c2sc(Nc3ccccc3)n[n+]2-c2ccccc2)cc1Br | ? | 23µM* | 15µM* | -26% | -20% | ?
CC(C)(C)N1CC(C(=O)Nc2cccc(Cl)c2Cl)CC1=O (stereo unspecified) | 5% | 26% | -7% | -1% | -9% | -69*
CC(OC(=O)c1ccccc1O)C(=O)Nc1cccc(Cl)c1 (stereo unspecified) | -7% | -2% | 13µM* | -9% | -2% | 1
CCOC(=O)C1CCCN(c2nc(C)nc3c2oc2ccccc23)C1 (stereo unspecified) | ? | 15µM* | 21µM* | ? | ? | 9
COc1ccc2[nH]cc(CCNc3ccnc(-c4cccnc4)n3)c2c1 | -5% | 21µM* | ? | · | · | ·
Fc1ccc(N=C2NN=C(c3cc(F)ccc3F)CS2)cc1 | ? | ? | 15µM* | ? | ? | -96*
COC(=O)C(CC(C)C)NC(=O)Nc1ccc(C)cc1C (stereo unspecified) | -10% | · | · | · | · | ·
O=C(N/N=C/c1cc(Br)c(O)c(Br)c1O)c1ccc2c(c1)OCCO2 | ? | 12µM* | 8.2µM* | ? | ? | 66
CC(NC1=CC(=O)c2cccnc2C1=O)C(O)c1ccccc1 (stereo unspecified) | ? | 1.5µM* | 3.3µM* | 6.5µM* | 18µM* | -100*
COc1ccc(-c2cc(C(=O)NCCN3CCOCC3)c3ccccc3n2)cc1OC | -29% | 8% | ? | 12% | -4% | 0
Cc1ccccc1OCCCCn1cnc2ccccc21 | -15% | 12µM* | 13µM* | ? | -8% | -19
CCc1ccc2c(CN3CCc4cc(OC)c(OC)cc4C3)cc(=O)oc2c1 | ? | ? | 23µM* | -18% | -2% | 0
CCc1ccc(C(C)NC(=O)Cn2nc(-c3ccc(F)cc3)oc2=O)cc1 (stereo unspecified) | -2% | · | · | · | · | ·
Cn1c(=N)n(CC(O)c2ccco2)c2ccccc21 (stereo unspecified) | 19% | -5% | -6% | 14% | 7% | 5
COc1cc(C(O)c2nc(-c3ccc(N(C)C)cc3)cs2)ccc1F (stereo unspecified) | · | 16µM* | 23µM* | ? | -1% | -62*
CCN(CC)S(=O)(=O)c1cc(NC(=O)C(C)N(C)CC(=O)Nc2c(C)cccc2C)ccc1C (stereo unspecified) | 0% | 26µM* | 18µM* | -4% | -2% | -3
O=C(NCc1cccnc1)c1ccc(/C=C/c2ccc3ccccc3n2)cc1 | 20% | · | · | · | · | ·
CN1C[C@H](C(=O)Nc2nccs2)C[C@H]1c1cccc(C(F)(F)F)c1 | -12%[176 µM] | · | · | · | · | ·
COc1ccc(CN2Cc3[nH]cnc3C[C@H]2c2nc(-c3ccc(C(F)(F)F)cc3)no2)cc1 | 4% | · | · | · | · | ·
COc1ccc(CC(=O)N2Cc3ccccc3CC3(CCN(CC4CCNC4)C3)C2)cc1 (stereo unspecified) | -28%[6.33 µM] | · | · | · | · | ·
SMILES | 12-LOX inh | DT40 TDP1 CPT | TDP1 cell noCPT | HT1080 IDH1KD tx | HT1080NT lethal | IL1B secr inh
Cn1c(=O)c2cc(NC(=O)OCCF)ccc2n1Cc1cccc(C(F)(F)F)c1 | -2% | 23µM* | 23µM* | 4% | 20% | -14
CC(C)(C)OC(=O)N1CCC(c2c(C(=O)NCCN3CCC(Cc4ccccc4)CC3)cnn2-c2cccc(Cl)c2)CC1 | ? | 5.8µM* | 3.7µM* | · | · | ·
COc1cccc(CN2CCC(Oc3ccc(-c4noc(C5CC5)n4)cc3)C2)c1 (stereo unspecified) | 6% | · | · | · | · | ·
CCOC(=O)C1CCN(S(=O)(=O)c2ccc(NC(=O)OC)cc2)CC1 | 0% | -7% | -11% | -13% | -13% | 13
O=C(c1ccc(Cl)cc1)N1CCC(N2CCCS2(=O)=O)CC1 | 5%[6.33 µM] | · | · | · | · | ·
Cc1occc1-c1nnc(SCC(=O)Nc2ccc(F)cc2)n1Cc1ccccc1 | -21% | ? | ? | ? | 21µM* | -80*
S=C(NCC1CCCO1)Nc1ccc(Cl)c(Cl)c1 (stereo unspecified) | ? | ? | 23µM* | -11% | 0% | -11
CCOc1ccc(C2NC(=O)C(C#N)=C(S)N2c2ccc(C)cc2)cc1OC (stereo unspecified) | ? | ? | ? | -14% | -7% | -59*
Cc1ccc(-n2ncc3c(NC4CCCCC4)ncnc32)c(C)c1 | -5% | · | · | · | · | ·
CCC(C(=O)Nc1nnc(COC)s1)c1ccccc1 (stereo unspecified) | -4% | · | · | · | · | ·
COc1ccc(C(=O)N2CCC(c3nn(-c4ccccc4)c(=O)[nH]3)CC2)cc1 | 8% | · | · | · | · | ·
CCOc1ccc(CCNC(=O)C2CCN(S(=O)(=O)N3CCC(C)CC3)CC2)cc1OCC | 7% | ? | ? | 0% | 0% | 1
CN1C(=O)C(C)(C)c2cc(S(=O)(=O)NCc3ccc(C(=O)Nc4ccc(Cl)cc4)cc3)ccc21 | -15% | 18µM* | 13µM* | · | · | ·
CCc1ccc(Nc2cc(C)nc3nc(Cc4ccc(Cl)cc4)nn23)cc1 | -11% | 16µM* | 9.2µM* | · | · | ·
COc1ccc(/C=N/S(=O)(=O)c2ccc(C)cc2)cc1 | -9% | 1% | 8% | 11% | 8% | 18
COc1ccc(C(=O)Nc2c(N3CCCC3)c3ccccc3oc2=O)cc1 | 10% | · | · | · | · | ·
COCOCCn1cc(CN2CCS(=O)(=O)N(Cc3ccc(-c4ccc(OC)nc4)cc3)C(C)C2=O)nn1 (stereo unspecified) | ? | -13% | -19% | -3% | -2% | -2
O=C(NCCCSc1ccccc1)c1cccnc1 | -13% | -6% | 0% | 1% | 1% | 54
C[C@@H]1CN(C(=O)Cc2cc(F)cc(Cl)c2)CC[C@]1(C)O | -22% | · | · | · | · | ·
C=C[C@@H]1c2ccccc2N(S(=O)(=O)c2ccc(C)cc2)[C@H](c2ccc(C(F)(F)F)cc2)C1(C#N)C#N | -42% | 23µM* | 12µM* | 15% | 9% | 13
